From the supplement of paper PMC8728848
The full list was thinned out, with the strongest signals kept by preference.

Tests used:
Assay in all cases: glycan array binding signal (z-score within array); higher = stronger binding
Conditions in all cases: glycan notation: IUPAC condensed, linker removed
[1] = biological target: GlcNAc(b1-3)Fuc
How it was run: (§1)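 From the Consortium for Functional Glycomics database, 3228 arrays were curated, keeping only those whose protein sequence was available. Binding is given as a within-array Z-score averaged across arrays sharing a protein sequence and across linkers. Negative Z-scores can be read as non-binding.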

[2] = biological target: GlcNAc(b1-3)Gal(b1-4)GlcNAc(b1-3)Gal(b1-4)GlcNAc
How it was run: as §1

[3] = biological target: GlcNAc(b1-3)[GlcNAc(b1-4)][GlcNAc(b1-6)]GlcNAc
How it was run: as §1

[4] = biological target: GlcNAc(b1-4)Gal(b1-4)GlcNAc
How it was run: as §1

[5] = biological target: GlcNAc(b1-4)GlcNAc
How it was run: as §1

[6] = biological target: GlcNAc(b1-4)GlcNAc(b1-4)GlcNAc
How it was run: as §1

[7] = biological target: Kdn(a2-3)Gal(b1-4)GlcNAc
How it was run: as §1

[8] = biological target: Man(a1-3)[Man(a1-6)]Man(b1-4)GlcNAc(b1-4)GlcNAc
How it was run: as §1

[9] = biological target: MurNAc(b1-4)GlcNAc
How it was run: as §1

[10] = biological target: Neu5Ac(a2-3)Gal(b1-3)GalNAc
How it was run: as §1

[11] = biological target: Neu5Ac(a2-3)Gal(b1-3)GlcNAc(b1-2)Man
How it was run: as §1

[12] = biological target: Neu5Ac(a2-3)Gal(b1-3)GlcNAc(b1-2)Man(a1-3)[GlcNAc(b1-4)][Neu5Ac(a2-3)Gal(b1-3)GlcNAc(b1-2)Man(a1-6)]Man(b1-4)GlcNAc(b1-4)GlcNAc
How it was run: as §1

[13] = biological target: Neu5Ac(a2-3)Gal(b1-3)[Fuc(a1-4)]GlcNAc
How it was run: as §1

[14] = biological target: Neu5Ac(a2-3)Gal(b1-3)[Fuc(a1-4)]GlcNAc(b1-3)Gal(b1-4)[Fuc(a1-3)]GlcNAc
How it was run: as §1

[15] = biological target: Neu5Ac(a2-3)Gal(b1-3)[GlcNAc(b1-6)]GalNAc
How it was run: as §1

[16] = biological target: Neu5Ac(a2-3)Gal(b1-4)GlcNAc(b1-2)Man
How it was run: as §1

[17] = biological target: Neu5Ac(a2-3)Gal(b1-4)GlcNAc(b1-3)Gal
How it was run: as §1

[18] = biological target: Neu5Ac(a2-3)Gal(b1-4)GlcNAc(b1-3)Gal(b1-4)GlcNAc
How it was run: as §1

[19] = biological target: Neu5Ac(a2-3)Gal(b1-4)[Fuc(a1-3)]GlcNAc(b1-6)[Gal(b1-3)]GalNAc
How it was run: as §1

[20] = biological target: Neu5Ac(a2-6)Gal(b1-4)GlcNAc(b1-2)Man(a1-3)[Gal(b1-4)GlcNAc(b1-2)Man(a1-6)]Man(b1-4)GlcNAc(b1-4)GlcNAc
How it was run: as §1

[21] = biological target: Neu5Ac(a2-6)Gal(b1-4)GlcNAc(b1-2)Man(a1-3)[GlcNAc(b1-2)Man(a1-6)]Man(b1-4)GlcNAc(b1-4)GlcNAc
How it was run: as §1

[22] = biological target: Neu5Ac(a2-6)Gal(b1-4)GlcNAc(b1-2)Man(a1-3)[Neu5Ac(a2-6)Gal(b1-4)GlcNAc(b1-2)Man(a1-6)]Man(b1-4)GlcNAc(b1-4)GlcNAc
How it was run: as §1

[23] = biological target: Neu5Ac(a2-6)Gal(b1-4)GlcNAc(b1-3)Gal(b1-4)GlcNAc(b1-2)Man(a1-3)[Neu5Ac(a2-6)Gal(b1-4)GlcNAc(b1-3)Gal(b1-4)GlcNAc(b1-2)Man(a1-6)]GalNAc
How it was run: as §1

[24] = biological target: Neu5Ac(b2-6)Gal(b1-4)GlcNAc
How it was run: as §1

[25] = biological target: Neu5Gc(a2-6)Gal(b1-4)GlcNAc
How it was run: as §1

[26] = biological target: Neu5Gc(a2-8)Neu5Gc(a2-3)Gal(b1-4)GlcNAc
How it was run: as §1

B1: LecRKVI.2 (protein)
chain: RTTTNFAFRGFNGNQSKIRIEGAAMIKPDGLLRLTDRKSNVTGTAFYHKPVRLLNRNSTNVTIRSFSTSFVFVIIPSSSSNKGFGFTFTLSPTPYRLNAGSAQYLGVFNKENNGDPRNHVFAVEFDTVQGSRDDNTDRIGNDIGLNYNSRTSDLQEPVVYYNNDDHNKKEDFQLESGNPIQALLEYDGATQMLNVTVYPARLGFKPTKPLISQHVPKLLEIVQEEMYVGFTASTGKGQSSAHYVMGWSFSSGGERPIADVLILSELPPPPPNKAKKEGLNS
glycan array binding signal (z-score) [1]: -0.233 | glycan array binding signal (z-score) [2]: -0.415 | glycan array binding signal (z-score) [3]: -0.429 | glycan array binding signal (z-score) [4]: -0.256 | glycan array binding signal (z-score) [5]: -0.232 | glycan array binding signal (z-score) [6]: -0.408 | glycan array binding signal (z-score) [7]: -0.49 | glycan array binding signal (z-score) [8]: -0.376 | glycan array binding signal (z-score) [9]: -0.279 | glycan array binding signal (z-score) [10]: -0.423 | glycan array binding signal (z-score) [11]: -0.335 | glycan array binding signal (z-score) [12]: -0.407 | glycan array binding signal (z-score) [13]: -0.318 | glycan array binding signal (z-score) [14]: -0.388 | glycan array binding signal (z-score) [15]: -0.402 | glycan array binding signal (z-score) [16]: -0.25 | glycan array binding signal (z-score) [17]: -0.323 | glycan array binding signal (z-score) [18]: -0.162 | glycan array binding signal (z-score) [19]: 3.09 | glycan array binding signal (z-score) [20]: 0.37 | glycan array binding signal (z-score) [21]: -0.274 | glycan array binding signal (z-score) [22]: 0.07 | glycan array binding signal (z-score) [23]: 3.81 | glycan array binding signal (z-score) [24]: -0.393 | glycan array binding signal (z-score) [25]: -0.356 | glycan array binding signal (z-score) [26]: -0.395
